Hits are enriched below; roughly 6.7% of the tested compounds scored in any of these assays.
T cruzi growth = T. cruzi proliferation inhibition; inhibition, % at 8.34 µM; hit rate 5.9% among 77,000; T. cruzi beta-gal in NIH3T3, GalScreen luminescence, 90 h; AID 624255;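 active = mean inhibition above about 93%, with at least 55% of replicates each passing it, limit read from the data, passing the limit was not always enough; inconclusive = only one of those two conditions holds; inactive = neither condition holds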
C diff HTS = C. difficile growth inhibition; Clostridium difficile clinical isolate growth, OD600, 24 h; active compounds read low; hit rate 0.25% among 86,000; growth activity, negative = inhibition, % at 16 µg/mL (by protocol);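 active = mean growth activity at or below -80% and every replicate also at or below -80%; inconclusive = mean at or below -80% but some replicate above -80%; inactive = mean growth activity above -80%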
Pf Dd2 inh = inhibitors of Plasmodium falciparum Dd2 growth | P. falciparum Dd2 growth, SYBR Green, 72 h; active compounds read low | activity change, % at 10 µM | hit rate 2.3% among 94,000 | AID 1159554; in the data active = activity change below about -80%; inconclusive = no clear call, values can overlap the other calls
Of the large screens only hits and unclear results are named; the others gave an inactive call; ! = a repeat was not active.

O=C(C[C@H]1CC[C@H]2[C@@H](COC[C@@H](O)CN2C(=O)Nc2ccc(Cl)c(Cl)c2)O1)NC1CCC1	C diff HTS -99! (no result: Pf Dd2 inh)
C[C@@H]1CN([C@H](C)CO)C(=O)c2cccc(NC(=O)Nc3ccc(C(F)(F)F)cc3)c2O[C@@H]1CN(C)Cc1ccc(C(=O)Nc2ccccc2N)cc1	Pf Dd2 inh -90.2 (no result: T cruzi growth)
COc1ccc(NC(=O)N(C)C[C@H]2OCc3ccccc3-c3c(n(C)c4ccccc34)C(=O)N([C@@H](C)CO)C[C@H]2C)c(OC)c1	Pf Dd2 inh -89
CCCNC(=O)Nc1ccc2c(c1)C(=O)N(C)C[C@@H](OC)[C@@H](C)CN(Cc1ccc(-c3ccccn3)cc1)[C@H](C)CO2	none (no result: C diff HTS)
COc1ccc2c3c(n(C)c2c1)[C@@H](CO)NCC31CCN(Cc2ccc(F)cc2)CC1	none (no result: T cruzi growth, C diff HTS)
CCC(=O)N1CCC2(CC1)CN(Cc1cc(F)ccc1F)[C@@H](CO)c1[nH]c3cc(OC)ccc3c12	Pf Dd2 inh -90 (no result: T cruzi growth)
COc1ccccc1S(=O)(=O)N(C)C[C@H]1Oc2cc(Br)ccc2S(=O)(=O)N([C@H](C)CO)C[C@H]1C	none (no result: T cruzi growth)
C[C@@H]1CCCCO[C@@H](CN(C)C(=O)Nc2cccc3ccccc23)[C@H](C)CN([C@@H](C)CO)C(=O)c2cc(NC(=O)c3ccncc3)ccc2O1	none
O=C(C[C@@H]1C[C@H]2c3cc(NS(=O)(=O)c4ccccc4)ccc3O[C@H]2[C@@H](CO)O1)NC1CCCCC1	none (no result: C diff HTS)
COc1ccc(NC(=O)Nc2ccc3c(c2)C(=O)N([C@H](C)CO)C[C@@H](C)[C@H](CN(C)Cc2ccc(C(F)(F)F)cc2)OCCCC[C@H](C)O3)cc1	Pf Dd2 inh -87
COc1ccc(CN(C)C[C@H]2OCCCC[C@@H](C)Oc3ccc(NC(=O)Nc4ccc(C(F)(F)F)cc4)cc3C(=O)N([C@H](C)CO)C[C@@H]2C)cc1	none
Cc1ccc(-c2ccc([C@@H]3[C@H](CO)N4CCCCN(C(=O)c5ccncc5)C[C@@H]34)cc2)cc1	none
C[C@@H]1CCCCO[C@H](CN(C)C(=O)Nc2ccc(C(F)(F)F)cc2)[C@H](C)CN([C@H](C)CO)C(=O)c2cc(NS(=O)(=O)c3ccc(F)cc3)ccc2O1	none
COc1ccc(C#Cc2ccc3c(c2)O[C@H](CN(C)S(=O)(=O)c2ccccc2F)[C@@H](C)CN([C@H](C)CO)S3(=O)=O)cc1	Pf Dd2 inh -87.2 (no result: T cruzi growth)
C/C=C/c1ccc([C@H]2[C@@H](CO)N3CCCCN(CCC(F)(F)F)C[C@@H]23)cc1	none
COc1ccc2c3c([nH]c2c1)[C@H](CO)N(Cc1ccc(F)cc1)CC31CCN(C(C)=O)CC1	Pf Dd2 inh -89 (no result: T cruzi growth)
C[C@@H]1CN([C@H](C)CO)C(=O)c2cc(NC(=O)Nc3cccc4ccccc34)ccc2O[C@@H](C)CCCCO[C@@H]1CN(C)C(=O)C1CCCCC1	Pf Dd2 inh -91
Cc1cccc(CN(C)C[C@@H]2Oc3ncc(-c4cccc(C(F)(F)F)c4)cc3C(=O)N([C@H](C)CO)C[C@@H]2C)c1	none
COc1ccccc1NC(=O)N1C[C@@H]2[C@H](c3ccccc31)[C@H](CO)N2C(=O)c1ccccc1	none
C[C@@H]1CN([C@H](C)CO)S(=O)(=O)c2ccc(-c3ccncc3)cc2O[C@@H]1CN(C)Cc1cncnc1	none
CCCN(C)C[C@H]1OCCCC[C@@H](C)Oc2ccc(NC(=O)c3ccccc3)cc2C(=O)N([C@@H](C)CO)C[C@H]1C	Pf Dd2 inh -91
C[C@@H]1CN([C@@H](C)CO)S(=O)(=O)c2ccc(C#CC3CC3)cc2O[C@@H]1CN(C)CC1CCOCC1	none
CO[C@@H](CN(C)S(=O)(=O)c1ccc(F)cc1)[C@H](C)CN([C@@H](C)CO)S(=O)(=O)c1cccc(Cl)c1	none (no result: C diff HTS)
CC(C)CC#Cc1ccc2c(c1)O[C@@H](CN(C)Cc1ccccc1)[C@@H](C)CN([C@H](C)CO)S2(=O)=O	none (no result: C diff HTS)
N#C[C@@H]1[C@H](c2ccccc2-c2ccccc2)[C@H](CO)N1C(=O)Cc1cccnc1	none (no result: T cruzi growth)
COc1ccc2c3c(n(C)c2c1)[C@@H](CO)N(C(=O)c1ccccc1)CC31CCN(C(C)=O)CC1	none (no result: T cruzi growth)
C[C@@H]1CN([C@@H](C)CO)S(=O)(=O)c2ccc(Br)cc2O[C@@H]1CN(C)S(=O)(=O)c1ccccc1	none (no result: T cruzi growth)
C[C@H]1CCCCO[C@@H](CN(C)S(=O)(=O)c2ccc(F)cc2)[C@@H](C)CN([C@@H](C)CO)C(=O)c2cc(NC(=O)Nc3ccc4c(c3)OCO4)ccc2O1	none (no result: T cruzi growth)
C[C@@H]1CN([C@@H](C)CO)C(=O)c2cc(NC(=O)c3ccccc3)ccc2O[C@@H](C)CCCCO[C@H]1CN(C)S(=O)(=O)c1ccc(Cl)cc1	Pf Dd2 inh -84
C[C@H]1CN([C@@H](C)CO)C(=O)Cc2cc(NC(=O)Nc3ccc(F)cc3)ccc2O[C@H]1CN(C)Cc1ccc(C(=O)Nc2ccccc2N)cc1	Pf Dd2 inh -83 (no result: T cruzi growth)
CCC(=O)N[C@H]1CC[C@H](CC(=O)NCC2CC2)O[C@H]1CO	none (no result: T cruzi growth)
COc1ccc(S(=O)(=O)N(C)C[C@@H]2OCCCC[C@H](C)Oc3ccc(NS(=O)(=O)c4ccc(C)cc4)cc3C(=O)N([C@H](C)CO)C[C@@H]2C)cc1	T cruzi growth 113
O=C(Nc1ccccc1F)N[C@@H]1CC[C@@H](CCNS(=O)(=O)c2ccc(F)cc2)O[C@H]1CO	none (no result: T cruzi growth, Pf Dd2 inh)
C[C@@H]1CN([C@H](C)CO)S(=O)(=O)c2ccc(-c3cccc(F)c3)cc2O[C@H]1CN(C)C(=O)c1cccc(F)c1	none
COc1ccc(NC(=O)Nc2cccc3c2O[C@H](CN(C)Cc2ccc(-c4ccccc4)cc2)[C@@H](C)CN([C@@H](C)CO)C3=O)cc1	Pf Dd2 inh -86 (no result: T cruzi growth)
CC(=O)NC[C@@H]1[C@@H](c2ccc(C3=CCCCC3)cc2)[C@H](CO)N1C(=O)NC(C)C	none
C[C@@H]1CCCCO[C@@H](CN(C)S(=O)(=O)c2ccc(F)cc2)[C@@H](C)CN([C@H](C)CO)C(=O)c2cc(NC(=O)Nc3ccc(F)cc3)ccc2O1	none
C[C@@H]1CN([C@@H](C)CO)C(=O)Cc2cc(NC(=O)Nc3ccc4c(c3)OCO4)ccc2O[C@@H]1CN(C)CC1CC1	Pf Dd2 inh -88.2
CCc1csc(N2[C@H](CO)[C@@H](c3ccc(-c4cccc(F)c4)cc3)[C@@H]2C#N)n1	none
COc1cccc(CNC(=O)C[C@@H]2C=C[C@H](NC(=O)C3CCOCC3)[C@@H](CO)O2)c1	none
CN(C)C(=O)c1cccc(-c2ccc([C@@H]3[C@@H](CO)N4CCCCN(C(=O)C5CCC5)C[C@@H]34)cc2)c1	none
C[C@@H]1CN([C@@H](C)CO)S(=O)(=O)c2ccc(-c3cccc(C#N)c3)cc2O[C@H]1CN(C)Cc1cccc(F)c1	Pf Dd2 inh -84.2
COc1ccc2c3c(n(C)c2c1)[C@H](CO)N(CC1CC1)CC31CN(C(=O)c2ccc3c(c2)OCO3)C1	Pf Dd2 inh -89 (no result: T cruzi growth)
CO[C@@H]1CN(C)C(=O)c2cc(NC(=O)c3ccccc3F)ccc2OC[C@H](C)N(C(=O)c2ccccc2F)C[C@H]1C	none (no result: C diff HTS)
COc1ccc(CN(C)C[C@H]2OCCCC[C@@H](C)Oc3ccc(NC(=O)Nc4ccc(C(F)(F)F)cc4)cc3C(=O)N([C@@H](C)CO)C[C@H]2C)cc1	Pf Dd2 inh -88
N#C[C@H]1[C@@H](c2ccc(C#Cc3cccc(F)c3)cc2)[C@@H](CO)N1C(=O)C1CCCC1	none
COc1ccc2c3c(n(C)c2c1)[C@H](CO)NCC31CCN(Cc2cc(-c3ccccc3)on2)CC1	Pf Dd2 inh -91 (no result: T cruzi growth)

High-throughput results (PubChem BioAssay)
